In PubChem BioAssay AID1508608 (The Scripps Research Institute Molecular Screening Center, 2020):
Hit rate of the full screen: of about 2,300 compounds, about 20 (0.9%) were called active. Only a selection was taken, and actives are over-represented in it overall. Unmarked numbers belong to inactive results.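 The calls were made as follows: active = mean activation across replicates above 26.72%, the hit cutoff set for this confirmation screen; inactive = the rest.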

target: G-protein coupled receptor 151 (Homo sapiens) (UniProt Q8TDV0); assay: GPR151 activators, triplicate retest, confirmation, cell-based, PathHunter beta-arrestin, luminescence, set 2 (AID 1508608); details: GPR151 PathHunter beta-arrestin cells, 90 min, at 11.2 µM, hits give high values, 100% = signal from added EA reagent;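 also: 0% = plate median of compound wells and 100% = EA reagent high control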
Sequence (Q8TDV0 whole entry, looked up): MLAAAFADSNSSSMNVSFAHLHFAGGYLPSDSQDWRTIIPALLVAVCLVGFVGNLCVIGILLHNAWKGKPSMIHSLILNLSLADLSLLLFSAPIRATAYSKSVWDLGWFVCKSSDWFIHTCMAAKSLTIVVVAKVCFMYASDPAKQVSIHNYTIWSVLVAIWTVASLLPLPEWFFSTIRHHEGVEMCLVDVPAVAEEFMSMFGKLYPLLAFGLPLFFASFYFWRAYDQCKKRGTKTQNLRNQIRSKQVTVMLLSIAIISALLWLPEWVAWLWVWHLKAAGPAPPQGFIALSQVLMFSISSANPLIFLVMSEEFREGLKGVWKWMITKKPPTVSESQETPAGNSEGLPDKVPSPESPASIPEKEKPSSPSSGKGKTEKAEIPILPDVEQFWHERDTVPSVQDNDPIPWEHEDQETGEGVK

| Compound | activation |
| --- | --- |
| Cc1ccc(S(=O)(=O)N(CC(=O)N2CCOCC2)CC(=O)N2CCOCC2)cc1 | 7.51% |
| CCCOC(=O)CSC1=C(C#N)C(c2ccco2)C(C(=O)Nc2ccc(Cl)cc2)=C(C)N1 (stereo not drawn) | -4.25% |
| COc1ccc(CCNc2ccnc(Nc3ccc(-n4ccnc4)cc3)n2)cc1 | 38.8% (active) |
| Nc1ccccc1-c1nnn(CC(=O)Nc2ccc(Cl)cc2)n1 | -3.19% |
| O=C(NCCCN1CCOCC1)/C(=C/c1ccc(-c2cccc(C(F)(F)F)c2)o1)NC(=O)c1ccc(Cl)cc1 | 23.3% |
| OCCC1CN(Cc2ccc3nonc3c2)CCN1Cc1ccc(F)c(F)c1 (stereo not drawn) | 11.5% |
| CC(=O)c1c(C)[nH]c(C(=O)N2CCCC(C)C2)c1C (stereo not drawn) | -1.56% |
| Cc1cc(Nc2ccc3c(c2)OCO3)nc(Nc2ccc(N3CCOCC3)cc2)n1 | 12.3% |
| CC(=O)NN1C(=O)c2ccc(Oc3ccc4c(c3)C(=O)N(NC(C)=O)C4=O)cc2C1=O | 1.35% |
| O=C1CSc2ccc(C(=O)N3CCc4ccccc4C3)cc2N1 | -0.36% |
| N/C(=N\c1nc(=O)c2ccccc2s1)NC(=O)c1cccc(Br)c1 | 0.6% |
| Cc1ccc(CN2CCN(Cc3ccc4cc(F)ccc4n3)CC2CCO)o1 (stereo not drawn) | 4.51% |
| Cc1ccc(NC(=O)/C(=C\c2ccco2)NC(=O)c2cccc(C)c2)cc1 | 0.99% |
| COc1ccc(C(=O)NCC2CCCN2S(=O)(=O)c2cccs2)cc1OC (stereo not drawn) | -1.78% |
| CCCOc1ccc(C2C3=C(CC(C)(C)CC3=O)N(CC(=O)O)C3=C2C(=O)CC(C)(C)C3)cc1OCC | 4.15% |
| O=C(Cn1ncc2c(=O)oc3ccccc3c21)Nc1nc2ccccc2s1 | -0.55% |
| O=C(c1ccccc1)c1cc2cc(Cl)ccc2oc1=O | 1.99% |
| CCOC(=O)C1=C(C)N=c2s/c(=C\c3cc(C)n(-c4ccc(C(=O)OCC)cc4)c3C)c(=O)n2C1c1ccc(OC)c(OC)c1 (stereo not drawn) | 1.8% |
| CCOc1ccc(NC(=O)/C(C#N)=C/c2c[nH]c3ccccc23)cc1 | 1.37% |
| Cc1cccc(-c2nc3ccccc3c(=O)n2Cc2ccccc2C)c1 | 1.61% |
| O/N=C(\C=N\O)C12CC3CC(CC(C3)C1)C2 | -1.69% |
| CCN(CC)C(=O)CN(c1ccccc1)S(=O)(=O)c1ccc(C)cc1 | 4.39% |

| Compound | activation |
| --- | --- |
| COc1cccc(NC2c3ccccc3C(=O)N2c2cccnc2)c1 (stereo not drawn) | 0.11% |
| CCOC(=O)c1cnc2ccc(OCC)cc2c1Nc1ccccc1OC | 0.37% |
| O=c1ccc(=O)n(CN(c2ccccc2)c2ccccc2)[nH]1 | 4.24% |
| COc1cccc(Nc2nc(Nc3cc(C)ccc3C)nc(N3CCOCC3)n2)c1 | 8.14% |
| Cc1nnc(Nc2cccc(F)c2)[nH]c1=O | -3.86% |
| O=C(NCCC12CC3CC(CC(C3)C1)C2)c1cc([N+](=O)[O-])ccc1N1CCOCC1 | 6.89% |
| CCc1ccc(C2=CC(c3ccc(OC)c(OC)c3)n3ncnc3N2)cc1 (stereo not drawn) | 0.38% |
| CC[C@@H](C(=O)C(C)[C@@H](O)[C@H](C)CCc1ccc(C)c(O)c1C(=O)O)C1OC(CC)(C2CC[C@](O)(CC)[C@H](C)O2)C[C@@H]1C (stereo partly drawn) | 83.1% (active) |
| CCCCc1ccc(C(=O)N/C(=C\c2ccc(C)cc2)C(=O)Nc2ccc([N+](=O)[O-])cc2)cc1 | -6.88% |
| N#Cc1c(-c2ccccc2)cc(-c2cccs2)nc1SC1CCCCC1O (stereo not drawn) | 4.8% |
| O=C(NCCCN1CCCC1)C(=O)Nc1ccc2nc3n(c(=O)c2c1)CCCCC3 | -2.06% |
| COc1ccc(OC)c(S(=O)(=O)NCCc2csc(-c3cccnc3)n2)c1 | -1.44% |
| CCCCNC(=O)c1ccc2c(c1)ncn2-c1cc(OC)c(OC)c(OC)c1 | 3.91% |
| O=C(c1ccco1)N1CCN(C(=O)C2(S(=O)(=O)c3ccc(Cl)cc3)CC2)CC1 | 4.46% |
| COc1ccc(-c2cc3ccc(OC(C)C(=O)O)cc3oc2=O)cc1 (stereo not drawn) | -10.8% |
| O=C(Nc1cc(Cl)ccc1Cl)c1ccccc1O | 26.9% (active) |
| COc1ccc(CCn2c(-c3ccc(Cl)cc3)csc2=Nc2ccc(F)cc2)cc1OC | 2.13% |
| CCOc1cc(OCC)cc(C(=O)Nc2ccc(Br)cn2)c1 | 8.34% |
| Cc1cc(Nc2ccc(N3CCOCC3)cc2)nc(Nc2ccc(-n3ccnc3)cc2)n1 | 17.5% |
| Cc1ccc(COc2cccc3c2CCN(C)C3=O)cc1 | -4.68% |
| Cc1ccc(-c2[nH]c(=S)[nH]c(=O)c2C#N)cc1 | -2.95% |
| CCCc1[nH]n(-c2ccc(F)cc2)c(=O)c1C=Nc1ccc(OCC)cc1 | -1.39% |

| Compound | activation |
| --- | --- |
| CC(C)c1ccc(Cn2ccc3c4c(N)nc(NC5CC5)nc4ccc32)cc1 | 104% (active) |
| CC(=O)C1C(c2cccc([N+](=O)[O-])c2)c2c(n[nH]c2C)CC1(C)O (stereo not drawn) | 0.19% |
| COC(=O)c1cc(Nc2ncnc3c2cnn3-c2ccc(Cl)cc2)cc(C(=O)OC)c1 | 5.3% |
| CCCOC1CCCN(Cc2c(C(=O)N(C)CCc3ccccc3)nc3sccn23)C1 (stereo not drawn) | 6.38% |
| O=C(CCNS(=O)(=O)c1ccc2[nH]c(=O)ccc2c1)N1CCC(N2CCCCC2)CC1 | -4.32% |
| CCCCc1ccc(C2=N/C(=C\c3ccc(F)cc3)C(=O)N2c2ccc(Cl)cc2C)cc1 | -6.96% |
| CCCN(C(=O)Cc1nc(-c2ccc(OC)cc2)no1)c1ccccc1C | -0.07% |
| Cc1ccc(C2=N/C(=C\c3cccc(C(F)(F)F)c3)C(=O)O2)cc1[N+](=O)[O-] | 3.7% |
| COc1ccc(NC(=O)C(C)N(c2ccc(Oc3ccccc3)cc2)S(C)(=O)=O)cc1 (stereo not drawn) | 1.83% |
| COc1ccc(CCNc2cc(C)nc(Nc3ccc(-n4ccnc4)cc3)n2)cc1 | 41.2% (active) |
| CC(C)C(NS(=O)(=O)c1cccc2nsnc12)C(=O)NC1CCCC1 (stereo not drawn) | -3.04% |
| COc1cc(/C=C/c2[nH]c(=O)[nH]c(=O)c2[N+](=O)[O-])ccc1OC(C)C | -3.99% |
| COc1ccc(CCNc2ncnc3c2oc2ccccc23)cc1OC | 44.3% (active) |
| COc1ccc(C2C3=C(CCCC3=O)Nc3nc(SC)nn32)c(OC)c1 (stereo not drawn) | 1.74% |
| CCOC(=O)C1=C(C)N=c2s/c(=C\c3cc([N+](=O)[O-])ccc3N3CCOCC3)c(=O)n2C1c1ccc(OC)c(OC)c1 (stereo not drawn) | 0.23% |
| COc1ccc(CCNc2ccnc(Nc3ccc(N4CCOCC4)cc3)n2)cc1 | 28.5% (active) |
| O=C(CCC(=O)Nc1ccc(F)cc1)N/N=C/c1cccc([N+](=O)[O-])c1 | 4.76% |
| CCOC(=O)c1ccc(CN(Cc2c(Cl)cccc2Cl)S(=O)(=O)c2cccc([N+](=O)[O-])c2)cc1 | 0.8% |
| CCC1Oc2ccccc2N(CC(=O)NC2CCCCCC2)C1=O (stereo not drawn) | -3.51% |
| COc1ccc(CCN2C(=O)c3ccc(Oc4ccc(Nc5ncnc6ccccc56)cc4)cc3C2=O)cc1OC | 40.5% (active) |
| CC(=O)c1cccc(NC(=O)Oc2ccccc2)c1 | 2.16% |
| O=c1c2sc3ccccc3c2n(CCN2CCOCC2)c(=O)n1Cc1ccccn1 | 1.89% |

| Compound | activation |
| --- | --- |
| O=C(Cn1c(=O)n(Cc2ccccc2Cl)c(=O)c2cccnc21)Nc1ccc(F)cc1 | -1.3% |
| CN1CCN(c2cc(-c3cn[nH]c3)ccc2NC(=O)Cc2cccc(Cl)c2)CC1 | 35.5% (active) |
| Cc1ccc(Cl)cc1Nc1cc(N2CCOCC2)c2nonc2c1[N+](=O)[O-] | 3.43% |
| CC(=O)n1nc(-c2ccco2)nc1SCc1ccccc1 | 2.59% |
| Cc1ccc2c(c1)NC(C)(C)c1ssc(=Nc3ccc(S(=O)(=O)Nc4nccc(C)n4)cc3)c1-2 | 6.63% |
| O=C(NCCc1nnc2n1CCN(Cc1ccccc1-c1ccco1)CC2)C1CCCO1 (stereo not drawn) | -0.22% |
| CCCCOC(=O)c1ccc(N2C(=O)c3cccc([N+](=O)[O-])c3C2=O)cc1 | -3.4% |
| CCC(C)NC(=O)C1CCN(S(=O)(=O)N2CCOCC2)CC1 (stereo not drawn) | 7.37% |
| CC(=O)NCC(=O)N1CCC(c2nc(-c3ccncc3)ncc2-c2cccc(C)c2)CC1 | 0.35% |
| NC(=O)C1CCN(S(=O)(=O)c2ccc3c(c2)OCC(=O)N3)CC1 | -1.83% |
| Cc1sc2c(c1C)c(=O)n(CCc1ccccc1)c(=O)n2CC(N)=O | -0.97% |
| CCN(CC)S(=O)(=O)c1ccc(C(=O)Nc2nc3ccc([N+](=O)[O-])cc3s2)cc1 | 2.56% |
| COc1ccc(-c2onc(C(F)(F)F)c2-c2ccc(Cl)cc2)c(O)c1 | 0.9% |
| CCC(C)NC(=O)CSc1nnc(-c2ccc(C)cc2)c(-c2ccc(C)cc2)n1 (stereo not drawn) | 6.79% |
| Cc1ccc(-c2nc3ncccn3c2NC2CCCCC2)o1 | -5.26% |
| O=C(CSc1nc(-c2ccccc2)cn1-c1ccccc1)Nc1ccccc1Cl | 6.36% |
| COc1ccccc1-c1nnc(C2CCN(S(=O)(=O)c3cccc(C#N)c3)CC2)o1 | -0.51% |
| COc1ccc(-c2nc(-c3ccc(NC(=O)c4ccc(Br)o4)cc3)no2)cc1OC | 7.05% |
| CC(=O)Cc1nsc(Nc2ccc(C)c(Cl)c2)n1 | 3.54% |
| CC(C)C[C@H]1NC(=O)[C@H]2CN(C(=O)c3cccc(Cl)c3)CCN2C1=O | -3.06% |
| COc1ccc(C(=O)N(c2ccc(C)cc2)S(=O)(=O)c2ccc(C)cc2)cc1OC | 6.29% |
| COc1cccc(CC(=O)NCC2CC(Cc3ccc(F)cc3)=NO2)c1 (stereo not drawn) | -4.37% |
